From the supplement of paper PMC6555819

What was measured:
Test in all cases: PBM binding z-score (relative to random genomic background probes); higher = stronger binding; sequences stand for … in GC…GCGATTGACAGCGTAGAATGAAGG
[1] = tested on: FXR:RXRa (NR concentration 270 nM, RXRa partner concentration 90 nM)
Method in brief: (§1)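 Binding buffer was PBS pH 7.4 with 2% milk, 0.02% Triton X-100, 1 mM DTT, 0.2 mg/mL BSA and 0.4 mg/ml salmon testes DNA. In it, ligand-free nuclear receptor dimers were incubated 1 h on custom Agilent 4×180K protein-binding microarrays carrying double-stranded probes. Antibodies against each partner (one per run) detected binding, and z-scores were calculated against random background probes after regression normalization of scanned fluorescence.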

[2] = tested on: LXRa:RXRa (NR concentration 270 nM, RXRa partner concentration 90 nM)
Method in brief: as §1

[3] = tested on: LXRa homodimer (NR concentration 270 nM)
Method in brief: as §1

[4] = tested on: LXRb:RXRa (NR concentration 270 nM, RXRa partner concentration 90 nM)
Method in brief: as §1

[5] = tested on: LXRb homodimer (NR concentration 270 nM)
Method in brief: as §1

[6] = tested on: PPARa:RXRa (NR concentration 270 nM, RXRa partner concentration 90 nM)
Method in brief: as §1

[7] = tested on: PPARg:RXRa (NR concentration 180 nM, RXRa partner concentration 90 nM)
Method in brief: as §1

[8] = tested on: PPARg:RXRa 270nM:90nM, anti-RXR (NR concentration 270 nM, RXRa partner concentration 90 nM)
Method in brief: as §1

[9] = tested on: PPARg:RXRa 30nM:10nM, anti-RXR (NR concentration 30 nM, RXRa partner concentration 10 nM)
Method in brief: as §1

[10] = tested on: PPARg:RXRa 90nM:30nM, anti-RXR (NR concentration 90 nM, RXRa partner concentration 30 nM)
Method in brief: as §1

Row | Sequence | PBM binding z-score [1] | PBM binding z-score [2] | PBM binding z-score [3] | PBM binding z-score [4] | PBM binding z-score [5] | PBM binding z-score [6] | PBM binding z-score [7] | PBM binding z-score [8] | PBM binding z-score [9] | PBM binding z-score [10]
1 | CAGCCTAGGTCAGCGCCAGTATAGGAGGAACGTT | 1.62 | 1.05 | -0.445 | 0.71 | -0.863 | 1.92 | 0.956 | 1.24 | -0.327 | 0.61
2 | TGTCAAAGTTGAAAGGTAACGTAAGTATCCACAC | 1.27 | 1.12 | -0.229 | 1.38 | -0.452 | 3.49 | 5.4 | 5.19 | 2.72 | 4.73
3 | ACTATTAGTTGACTTTGGGCAACCGATACGACGC | 0.0915 | 0.0714 | 0.0306 | 0.155 | 0.67 | -0.00502 | 0.965 | 0.394 | 0.326 | 0.537
4 | CCTCGGAGGACAATAGGAGGTCAGAGCTGCCAGA | 0.746 | 2.4 | 3.23 | 1.38 | -0.2 | 1.87 | 0.443 | 0.389 | -0.612 | -0.255
5 | CCTTACGGGTCACTGATAGGTTATAGCATTTGGA | 5.04 | 4.27 | 0.473 | 3.53 | 0.0559 | 5 | 4.57 | 4.4 | 1.47 | 3.36
6 | CCTTACGGGTCACTCGAGGTTATAGCATCGGAGT | 5.2 | 7.76 | 3.19 | 5.72 | -0.178 | 5.01 | 4.03 | 4.33 | 1.41 | 3.01
7 | CGTCCAAGGTCAAACGTCAGTGAAGAGATGACGG | 7.81 | 5.85 | 1.39 | 4.54 | 1.77 | 6.06 | 5.95 | 6.15 | 3.64 | 5.2
8 | TCGAGTAGGTTACCAATGTGGCATTCAGCTTTCT | 0.261 | 1.41 | -0.667 | 0.671 | 0.104 | 0.803 | 0.268 | 1.09 | 0.936 | 1.08
9 | TCTGCCAGGTCAGTTGGTCAGCTAACGAGCTGCC | 1.42 | 0.919 | -0.414 | 0.653 | 0.604 | 1.61 | -0.0729 | 1.28 | 1.13 | 0.918
10 | TAACCAAGGTGAAGGTCGTTGATCCCTCTGTAGA | 2.07 | 2.07 | 0.0328 | 1.66 | -0.394 | 2.58 | 3.03 | 3.53 | 2.15 | 4.01
11 | CGTCCAAGGTCAGCTGGTCAGTGAAAGCGACGTG | 5.24 | 3.28 | -0.407 | 2.31 | -0.208 | 3.99 | 2.08 | 2.85 | 0.432 | 1.47
12 | GCTCCGAGGACAAGGTCAGAGCTTTGTCCGTAGA | 1.79 | 1.33 | -0.653 | 1.05 | -1.37 | 2.23 | 0.168 | 1.15 | -0.379 | 0.299
13 | AGAACGAGGGCAATGAGTTTATAGCACGGGTGGC | 0.163 | 0.317 | -0.472 | -0.145 | -0.322 | 1.25 | 1.55 | 0.876 | 0.119 | 0.36
14 | ACTAGCAGGCCAAGGGGCACTCAAGATTAGTCCG | -0.336 | -0.192 | -0.413 | 0.0457 | -0.63 | 1.63 | 4.11 | 4.46 | 2.5 | 4.64
15 | ATATGTAGGTTAAGGGTCATTGAGGTTGGTTCGC | 5.02 | 4.71 | 3.01 | 4.45 | 1.6 | 6.56 | 11.9 | 10 | 10.5 | 10.7
16 | CCTTACGGGTCACTGACAGGTTATTGCATTTGGA | 5.44 | 4.13 | 0.625 | 3.78 | 0.134 | 5.14 | 4.45 | 4.46 | 1.42 | 2.91
17 | CTACCAAGGTGAACAAGATCGTTGATTACTATTC | 0.605 | 0.479 | -0.171 | 0.709 | -0.457 | 1.31 | 0.756 | 0.973 | 0.161 | 0.606
18 | CGAACTAGGTCATCCAGCACAGTGAATACATTGA | 4.05 | 2.64 | 0.684 | 2.07 | 0.124 | 4.78 | 7.47 | 6.28 | 3.93 | 5.81
19 | GCGACTGGGGCAAAGCAGGATACCATAAGGTTGG | 0.421 | -0.82 | -0.556 | -0.347 | -0.952 | 0.75 | 1.31 | 1.03 | -0.094 | 0.712
20 | ACTAGCAGGCCAAGTTTTGGTCACTCAAACAAAG | -0.294 | -0.403 | -0.274 | -0.34 | -0.558 | -0.0813 | -0.156 | -0.261 | -0.692 | -0.457
21 | TGACCAAGGTGAAAGGTCGTTGATGCACGCCTTG | 3.6 | 2.98 | 0.293 | 2.62 | -0.814 | 5.24 | 8.5 | 7.41 | 6.27 | 7.51
22 | CTTGCTAGGTCATGGTCAGCTAATCTACAGTATG | 3.63 | 2.86 | 0.466 | 1.66 | -0.00744 | 3.61 | 3.05 | 3.54 | 1.34 | 2.35
23 | CCTACTGGGCCAAAGGTCATTGAGTCCAATGCTC | 4.97 | 5.37 | 3.87 | 4.99 | 0.584 | 6.7 | 11.6 | 9.86 | 10.1 | 10.7
